According to the supplement of paper PMC12632987:

Biological target: T1, USP38, Q8NB14
T1 chain: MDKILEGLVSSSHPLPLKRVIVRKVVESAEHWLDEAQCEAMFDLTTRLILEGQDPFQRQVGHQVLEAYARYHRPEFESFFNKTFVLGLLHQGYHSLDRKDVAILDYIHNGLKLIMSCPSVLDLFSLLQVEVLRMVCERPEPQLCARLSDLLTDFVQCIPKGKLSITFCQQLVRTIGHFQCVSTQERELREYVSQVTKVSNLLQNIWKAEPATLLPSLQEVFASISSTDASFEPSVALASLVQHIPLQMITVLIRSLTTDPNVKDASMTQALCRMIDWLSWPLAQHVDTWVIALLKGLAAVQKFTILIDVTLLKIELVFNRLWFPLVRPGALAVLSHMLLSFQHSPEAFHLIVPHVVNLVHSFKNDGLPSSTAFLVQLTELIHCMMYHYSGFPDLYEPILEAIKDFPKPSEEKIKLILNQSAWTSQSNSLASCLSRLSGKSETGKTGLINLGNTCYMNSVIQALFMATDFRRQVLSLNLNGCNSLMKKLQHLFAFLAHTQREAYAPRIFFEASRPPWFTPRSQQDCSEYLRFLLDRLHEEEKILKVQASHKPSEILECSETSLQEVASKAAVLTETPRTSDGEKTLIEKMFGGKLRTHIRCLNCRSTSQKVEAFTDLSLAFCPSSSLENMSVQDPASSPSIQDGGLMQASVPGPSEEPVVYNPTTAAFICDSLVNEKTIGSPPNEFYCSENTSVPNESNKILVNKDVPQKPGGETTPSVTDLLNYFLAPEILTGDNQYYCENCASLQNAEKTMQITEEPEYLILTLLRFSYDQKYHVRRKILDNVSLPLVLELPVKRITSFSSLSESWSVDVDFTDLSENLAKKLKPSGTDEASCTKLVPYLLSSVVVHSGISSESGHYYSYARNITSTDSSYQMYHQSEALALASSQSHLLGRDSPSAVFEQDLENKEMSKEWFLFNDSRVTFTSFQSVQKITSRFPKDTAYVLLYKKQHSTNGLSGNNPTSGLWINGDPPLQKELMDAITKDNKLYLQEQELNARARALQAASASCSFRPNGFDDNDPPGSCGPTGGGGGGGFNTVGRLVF
Experiment: median log2 fold change of GCK-ALFA target abundance (FLAG IP / Myc IP barcode read proportion) (log2 ratio); each designed protein is fused to an ALFA-tag nanobody in HEK293 cells to bring the named protein to FLAG-tagged glucokinase (GCK); Myc marks an untargeted standard; higher = target protein stabilised (more abundant)
Conditions: target protein: 3xFLAG-MCP-GCK-ALFA reporter; HEK293 landing pad (RPLP)
In short: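 Binders fused to an ALFA nanobody were recombined as a library into HEK293 landing-pad cells, which were induced with 2 μg mL^−1 doxycycline and then transfected to express a FLAG-tagged target and a Myc-tagged standard. After 48 h, circular RNA barcodes recovered by anti-FLAG and anti-Myc immunoprecipitation of lysates were reverse transcribed, amplified and sequenced. Each binder's target abundance is the median log2 ratio of FLAG to Myc barcode read proportions, from barcodes present at ≥10^−7 in both replicates, binders carrying ≥3 barcodes per replicate, a 10^−6 pseudocount and pooled replicates.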

B1: usp_38_diff_out_17_26_241 (protein)
chain: SMEERRKEAEELLRRLEEETEKALEEIEKLIEEGKFEEARKLLDEAVDYATETATRILELAADDPELMDRALAVIGRIFDRLAEAYRRLEEARRRAEEEA
median log2 fold change: -0.00366

B2: usp_38_diff_out_18_121_250 (protein)
chain: DGEELLRRLREALRRAEEKLRELEELLERAEEVSLEELRAALDAAADALGEAAALLREARRRLGPEYREELEEAERRLDELVDRYTELGTRLFLLEAERQ
median log2 fold change: -0.109

B3: usp_38_diff_out_18_121_251 (protein)
chain: EAKKVAEEALKAAKEATKLAKELLKAIKEGKWEKAEKLDKELDKKIKEFGRLYQELRDLRSEDPEQTKPLLKEVEKEGDKMIDIYNEAGTALFLAEAERQ
median log2 fold change: -0.563

B4: usp_38_diff_out_18_14_270 (protein)
chain: SEELKKALLSNLESLKKDVKEYTERVLRLLEKRKDDPEQVERIVERAERDLAGVEEYAKEVLKEAKKLGDEELLKAAEELIKLTKEARERIEKKREEVLK
median log2 fold change: -0.331

B5: usp_38_diff_out_17_60_246 (protein)
chain: SAEAEKIIKELEERLEELEKRLKELEKEFKKAKAAGDKAKLEALAKEAQALLDEIADLLVELAKNSEIIDPETFLELADRASELADRAFALLKEIQKELA
median log2 fold change: -0.51

B6: usp_38_diff_out_18_14_267 (protein)
chain: SAELSEALKSNLETLTADVAADTDRVIRLLDARKDDPEAVKRIHERARRNLAGVEAYAEEVKAEAEKAGDAEVKAAAEKLLAAVAAARARIDARYAEVMA
median log2 fold change: 0.0912

B7: usp_38_diff_out_18_14_264 (protein)
chain: SEELSEAEKSALKLLKKDVEEETERVIRLLRQAKDDPERVKRIYERAKRNLAGVRKYAEEVLKRAEEAGDEETKKAAEELLKKIEEAEKRIEEEYKRVTA
median log2 fold change: 0.118

B8: usp_38_diff_out_18_14_261 (protein)
chain: SEELSEAKISALKLLEKSVKEDTERKIRLLEKAKDDPERVKRIYERALRELAGVREYAEEVLKEAKEAGDEETAEAAKRLLKTIEEARERLEEEYKRVMA
median log2 fold change: 0.0867

B9: usp_38_diff_out_17_35_245 (protein)
chain: SLEEKERELLERTRRAAEEALRRARELLEAAKADPSQIDRYLAEARAVLDRFLAEAADILIEAAKLEIDAEVLQEIGDIIDRASDELQAILDELEALKAA
median log2 fold change: 0.015

B10: usp_38_diff_out_18_14_256 (protein)
chain: SEELTKAEISNLESLKKSVKEDTERVIRLLEKNKDDPERVKRIYERAQRNLAGVETYAKEVLERAKKEGDEELAKAAEELLKEIEEARKRIEEKVKEVLA
median log2 fold change: 0.00955

B11: usp_38_diff_out_18_14_272 (protein)
chain: DEELSEALLSNLKSLKEDVKEYTKRVLRLLEANKDDPERVKRIYERAERNLEGVEKFAEEVLKEAKERGDEEVQKAAKELKEEAKKAREEIKKKVKEVLA
median log2 fold change: -0.188

B12: usp_38_diff_out_18_14_274 (protein)
chain: SEELSEALKSNLESLKKDVEKDTKRTIELLKKNKDDPERVKRIVERAERNLEGVITFAEEVLKEAEKRGDEEVKKAAEELIKKAKEALEKIKEEAKKVLA
median log2 fold change: 0.186

B13: usp_38_diff_out_18_121_254 (protein)
chain: KAEELAKKALELAEEIEKLSKELLKAIKEGNKEKAEELRKKLDEKIRELGRLYQELRDLHAENPHETRELLKEVNEKANKAIDEREKAETAYFEFLAEQE
median log2 fold change: -0.478

B14: usp_38_diff_out_17_60_248 (protein)
chain: SAEAEAIIARLEARLEELERRLEELERRFEEAERRGDKAELEELLKELDELLGEIADLLVELAKNSELIDPETFLRLADRASELADRAFALRQRVQQALA
median log2 fold change: -1.11

B15: usp_38_diff_out_18_121_249 (protein)
chain: NPEELLEELRRALEEARRALEELEKLLENREEVSLEELREALRRAADALGRAAALLREARRRIGPEYREEIERAEKELDELVDRYTELGRELFLLEAERE
median log2 fold change: -0.0715

B16: usp_38_diff_out_17_26_242 (protein)
chain: EAEERRREARERLERLREETERALEEIDRLIAEGKFEEARKLLEETVRKATEEMTEILELAADDPELMEEALRAWDEISDRLAARYRELQAAIAAAKAAA
median log2 fold change: 0.467
